The campaign covered roughly 350,000 compounds. About 220 (0.063%) were called active. Not shown: some 4% with an inconclusive outcome. Calls follow the shape of the dose curve; as a rule, active = well fitted activation curve with a large enough effect; inconclusive = small, poorly fitted or top-dose-only effect; inactive = no such curve, though single readings can be large or run the other way. The entries come from a sample that favours actives as a whole. Entries that show only a call come without a potency.
Potency is read from the fitted curve at half-maximal effect.

This assay in a line: qHTS for Activators of Integrin-Mediated Alleviation for Muscular Dystrophy. Also: nearly all actives have a fitted effect of over 60% in size. The following applies: alpha7betagal myoblasts, beta-gal FDG fluorescence, 48 h; series mostly up to 38.3 µM. The source says: Integrins are a diverse family of transmembrane cell surface receptors that mediate interactions between cells and the extracellular matrix. These heterodimeric proteins are composed of alpha and beta subunits and the a7b1 interacts with laminin in the extracellular matrix and actin of the cell cytoskeleton. Both chains contribute to ligand binding, but the alpha chain mediates the specificity of the interaction. The alpha7beta1 integrin is a major laminin receptor in skeletal, cardiac and vascular smooth muscle. Mutations in the alpha7 integrin gene are responsible for muscular dystrophy in both humans and mice. The alpha7beta1 integrin is also a major modifier of muscle disease progression in various muscle diseases including Duchenne muscular dystrophy, Fukuyama muscular dystrophy and merosin deficient congenital muscular dystrophy type 1A. […] Transcriptional regulation of the alpha7 integrin gene is poorly understood and probably involves multiple transcription factors. The goal of identifying small molecules that enhance alpha7 integrin expression is two-fold: firstly, such molecules would help us gain insight into the complex transcriptional control of alpha7 integrin. It is known that alpha7 integrin expression is tightly controlled during various stages of development, disease and in response to external stimuli. The second goal of the project is to translate the above finding into a therapeutic strategy for muscular dystrophy. […] Thus this project aims to discover small molecule probes that would not only help in gaining a better understanding of the complex regulatory mechanism of alpha7 integrin expression, but also lead to development of pharmacological agents to fight muscular dystrophy. NIH Chemical Genomics Center [NCGC] NIH Molecular Libraries Probe Centers Network [MLPCN] MLPCN Grant: NS058429 Assay Submitter (PI): Dean Burkin, University of Nevada School of Medicine
A total of 250 alpha7betagal+/- myoblasts at passage 13 were dispensed using a mulitdrop from Thermo into black low base tissue culture treated microclear aurora plates in 6 ul media containing DMEM without phenol, 5% FBS, 1x GluMax and 1x Penicillin/Streptomycin. The plates were incubated 16-24 hr at 37C, 5% CO2, 95% humidity covered with low evaporation stainless steel lids from Kalypsys. Compounds were then dispensed using a Kalypsys pintool to deliver 23 nl/well compounds in DMSO (diluted into 6 uL resulting in a 1:260 dilution of compound). The control compound used was the cdk2 inhibitor SU9516 from Tocirs (found in the initial LOPAC screen). The plates were incubated for 48 hours at 37C, 5% CO2, 95% humidity using the same stainless steel lids. After incubation with compound, 5 ul of the media was aspirated using the Kalypsys washer/dispenser and 3 ul of the Mammalian Protein Extraction Reagent (MPER) lysis buffer (Thermo Fisher) was added. The plates were spun at 2000 rpms to remove bubbles and an initial capture was acquired on the Viewlux (Perkin Elmer) with exciation at 480 nm and emission at 540 nm for 25 seconds to omit any auto fluorescent compounds. The plates were then incubated for 10 minutes at room temperature. […] The plates were again read on the Viewlux with exciation at 480 nm and emission at 540 nm for 25 seconds.
In general terms: qHTS replaces the single test concentration by a dilution series.
As for `O=Cc1cn(Cc2ccc(F)cc2Cl)c2ccccc12`, the Potency is 15.8 µM (active).

Consider `O=c1[nH]c(=S)[nH]c(O)c1/C=C1\C=Nc2ccccc21`, for which the Potency result is “inactive”.

On to `CC(=O)c1ccc(S(=O)(=O)N2CCN(c3nc4c(C)c(C)ccc4cc3C#N)CC2)cc1`, for which the Potency result is “inactive”.

With `Cc1ccc(Oc2cnn(-c3ccccc3)c(=O)c2Br)cc1`, the Potency result is “inactive”.

For `CCOC(=O)c1cccc(C2=C(CNC(=O)c3ccncc3)[C@H]3CC[C@@H](C2)N3Cc2ccccc2)c1`, the Potency entry is “inactive”.

(Values after PubChem BioAssay AID624291 (National Center for Advancing Translational Sciences (NCATS), 2012).)
